According to PubChem BioAssay (Tox21):
Active and inactive are the calls of the source. Calls follow the shape of the dose curve; as a rule, active = well fitted curve in the direction sought with a large enough effect in the repeat runs; inconclusive = weak or mixed curves; inactive = flat fitted curve, though single readings scatter.

Test: qHTS assay to test for compound auto fluorescence at 460 nm (blue) in HEK293 cells (AID 720678)
Details: blue autofluorescence 405/460 nm; series mostly up to 91.3 µM
How it was run: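 Cells were seeded and left to adhere for 4-5 hr at 37C. Compounds were then pin-transferred. After an overnight incubation at 37C under 5% CO2, intrinsic fluorescence at 405/460 nm was measured and referenced to triamterene.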
For `CCC(C)(CCC(C)C)C(=O)[O-].CCC(C)(CCC(C)C)C(=O)[O-].[Zn+2]` (stereo unspecified), the outcome was “inactive”.
In the case of `CC(=O)OCC(=O)[C@@]1(O)[C@H](OC(C)=O)C[C@H]2[C@@H]3CCC4=CC(=O)C=C[C@]4(C)[C@@]3(F)[C@@H](O)C[C@@]21C`, the outcome is reported as “inactive”.
For `CC(C)COC(=O)COc1ccc(Cl)cc1Cl`, the outcome was “inactive”.
In the case of `CC(=O)c1ccc(OCC(=O)N2CCCCC2)cc1`, the outcome is reported as “inactive”.
For `CN=C(NC#N)NCCSCc1csc(N=C(N)N)n1`, the outcome was “inactive”.
With `C[Si]1(C)N[Si](C)(C)N[Si](C)(C)N1` the outcome was “inactive”.
For `Cc1ccccc1C`, the outcome was “inactive”.
For `O=c1cc(O)c(Cl)c[nH]1`, the outcome was “inactive”.
In the case of `CCC(CO)CO`, the outcome is reported as “inactive”.
For `COC(/C=C(\C)CCC=C(C)C)OC`, the outcome was “inactive”.
With `CC(C)(CO)[C@@H](O)C(=O)NCCCO` the outcome was “inactive”.
